# Assay results from PubChem BioAssay AID372 (MTDP, 2006).
# Out of some 100,000 compounds screened, about 770 (0.77%) were called active. Shown is part of a subset that was picked to be rich in actives. Values without a mark were called inactive. Rule as the data show it: active = inhibition above about 50%; inactive = the rest.
# Biological target: Gag-Pol polyprotein (Human immunodeficiency virus type 1 group M subtype B (isolate HXB2)) (UniProt P04585)
# Assay: RNase H inhibition, HIV 1 Gag Pol polyprotein, FRET biochemical assay, screening (AID 372)
# Conditions: HIV-1 RT RNase H, FRET RNA/DNA substrate fluorescence; at 10 µM; active compounds read high
row,Compound,inhibition
1,Cc1nc2ccccc2n1C(=O)c1ccc([N+](=O)[O-])cc1,0%
2,COc1ccc(CC(=O)Nc2ccc(Br)c(C)c2)cc1OC,12%
3,COc1ccc(I)cc1S(=O)(=O)N1CCN(c2ccc(F)cc2)CC1,16%
4,COc1ccc(C(=O)Nc2sc3c(c2C(N)=O)CCCCCC3)cc1OC,0%
5,NC(=O)CSc1nc(-c2ccccc2)c(-c2ccccc2)o1,37%
6,Cc1cccc(/C=N/NC(=O)c2ccc(O)c(O)c2)c1,56% (active)
7,COc1cc(OC)cc(C(=O)N2CCN(Cc3ccccc3[N+](=O)[O-])CC2)c1,6%
8,CC(=O)Nc1ccc(C(=O)Nc2ccc(Cl)cc2Cl)cc1,0%
9,O=[N+]([O-])c1ccc(-c2ccco2)c(Cl)c1,14%
10,COc1ccc(C(=O)NC(=S)Nc2ccc(Br)cc2)cc1[N+](=O)[O-],0%
11,Nc1cccc(C2=Nc3cccc4cccc(c34)N2)c1,56% (active)
12,Oc1c(Cl)cc(Cl)cc1C=Nc1ccc(-c2nc3ccccc3[nH]2)cc1,0%
13,O=C(Nc1cccc(Cl)c1Cl)c1ccc(-c2ccc(Br)cc2)o1,57% (active)
14,COc1cc(/C=C2\SC(=S)NC2=O)cc(Br)c1OC(=O)c1ccccc1,58% (active)
15,Cc1ccc(NC(=S)NC(=O)c2ccccc2Cl)cc1C,11%
16,Cc1ccc(NS(=O)(=O)c2cc(Cl)ccc2Cl)c(C)c1,20%
17,CC(C)(C)N1C(=O)c2ccc(C(=O)c3ccc(C(=O)O)cc3)cc2C1=O,0%
18,Cc1c(/C=C2/C(=O)NC(=O)N(Cc3ccco3)C2=O)c2ccccc2n1CC(N)=O,27%
19,CCOc1ccc2ccccc2c1/C=N/NC(=O)CN1CCOCC1,9%
20,O=C(NC(=S)Nc1ccc(-c2nc3ncccc3o2)cc1)c1cccc(Cl)c1,59% (active)
21,COc1ccc(C(=O)Nc2ccc(NC(=O)c3ccco3)c(OC)c2)cc1Cl,1%
22,CS(=O)(=O)N(Cc1ccc(Cl)cc1)c1ccc(C(=O)Nc2cccc(C(F)(F)F)c2)cc1,1%
23,CCOC(=O)C1=C(O)/C(=C/c2ccc(O)c(OCC)c2)SC1=Nc1ccccc1,20%
24,O=C(O)c1cccc(N2C(=O)c3cccnc3C2=O)c1,0%
25,COc1ccc(C(=O)NC(=S)Nc2ccc(-c3nc4cc(C)ccc4o3)c(O)c2)cc1,17%
26,Oc1ccc(C=Nc2ccc(Cl)c(Cl)c2)cc1O,17%
27,CCOc1ccc(N2C(=O)/C(=C/c3ccc(N(CC)CC)o3)C(=O)NC2=S)cc1,21%
